# DT40 TDP1 no CPT = qHTS for Inhibitors of human tyrosyl-DNA phosphodiesterase 1 (TDP1): qHTS in cells in absence of CPT; 420,000 compounds, 15% hits; DT40 Tdp1-/- hTDP1 cells, no CPT, ATP luminescence, 48 h; AID 686978, 2013; Potency, µM (titrated, usually from 46.2 µM), for the others: top-dose activity change, negative = growth inhibition, hits mostly inhibitors; also: % is scaled to controls: 0 for no effect and ±100 for the full control effect; nearly all actives have a fitted effect of over 55% in size
#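 Chicken DT40 Tdp1-/- cells complemented with human TDP1, screened without camptothecin (DMSO vehicle only), 400 cells/well. Compounds pin-transferred, cells incubated at 37 °C for at least 48 hr. Growth read as ATP-dependent luminescence (CellTiter-Glo, 30 min at RT).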
# TDP1 cell CPT = qHTS for Inhibitors of human tyrosyl-DNA phosphodiesterase 1 (TDP1): qHTS in cells in presence of CPT | 420,000 compounds, 12% hits | Potency, µM (series often up to 46.2 µM), inactives show at the highest dose activity change, negative = growth inhibition, hits mostly inhibitors | AID 686979, 2013 | chicken DT40 Tdp1-/-;hTDP1 cells + 20 nM CPT, ATP luminescence, 48 h; also: % is scaled to controls: 0 for no effect and ±100 for the full control effect; nearly all actives have a fitted effect of over 55% in size
#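 Chicken DT40 Tdp1-/- cells complemented with human TDP1, 400 cells/well, exposed to compounds plus 20 nM camptothecin for at least 48 h at 37 C; viability read as ATP content by CellTiter-Glo luminescence.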
# ClpP mod = qHTS Assay for Activators of ClpP; Potency, µM (top dose mostly 57.5 µM), inactives show top-dose activity change, negative = active; 340,000 compounds, 1.9% hits; purified B. subtilis ClpP, FRET peptide cleavage, 20 min; ATP-dependent Clp protease proteolytic subunit (Bacillus subtilis (strain 168)), P80244; active = well fitted falling curve with a large enough effect; inconclusive = small, poorly fitted or top-dose-only effect; inactive = no such curve, though single readings can be large or run the other way; also: the source files actives as falling curves though it sought activators and does not explain the sign; nearly all actives have a fitted effect of over 65% in size
# Target sequence (P80244 whole entry, looked up): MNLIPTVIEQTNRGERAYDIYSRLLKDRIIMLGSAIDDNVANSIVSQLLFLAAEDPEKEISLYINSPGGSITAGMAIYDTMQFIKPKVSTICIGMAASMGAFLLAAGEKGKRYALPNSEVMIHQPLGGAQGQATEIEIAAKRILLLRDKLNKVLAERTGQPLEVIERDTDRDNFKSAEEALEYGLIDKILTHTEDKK
#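 Purified B. subtilis ClpP, 10 microg/mL final in Tris/HCl pH8 with KCl, BSA, glycerol and Tween-20, cleaved an Abz/nitrotyrosine-quenched decapeptide. Fluorescence (ex 320, em 430) was read at 0 and 20 min at room temperature. Delta was normalized to 5.8 microM ADEP and DMSO/no-enzyme controls.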
# TDP1 block = qHTS Assay for Inhibitors of Tyrosyl-DNA Phosphodiesterase (TDP1); Tyrosyl-DNA phosphodiesterase 1 (Homo sapiens), Q9NUW8; recombinant TDP1, AlphaScreen DNA substrate cleavage; Potency, µM (titrated, usually from 130 µM), inactives show at the highest dose activity change, negative = inhibition, usual class: inhibitors; 350,000 compounds, 0.28% hits; AID 485290, 2010; also: % is scaled to controls: 0 for no effect and ±100 for the full control effect; nearly all actives have a fitted effect of over 40% in size
#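 Recombinant E. coli-expressed Tdp1 (1 nM) preincubated with compound 15 min at RT, then 5'-biotin/3'-phosphotyrosine-FITC DNA substrate (15 nM) added for 5 min. AlphaScreen beads (10 ug/ml) added, 10 min RT; tyrosine-FITC cleavage read as signal loss.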
# Starred values were filed as active, the others as inactive; ? = inconclusive; . = not tested or not shown; [ ] = another dose, or the depositor's remark. Rows were chosen to be rich in hits. Some 17% of all compounds tested hit in one or more screens of this group. Unless noted, calls follow the shape of the dose curve; as a rule, active = well fitted curve in the direction sought with a large enough effect; inconclusive = small, poorly fitted or top-dose-only effect, or another doubt; inactive = no such curve, though single readings can be large; an effect the other way counts as inactive or inconclusive. Potency is read from the fitted curve at half-maximal effect.
SMILES,DT40 TDP1 no CPT,TDP1 cell CPT,ClpP mod,TDP1 block
Cc1nc2c(C(=O)O)cnn2c(C)c1Cc1ccccc1,-8.9%,-9.4%,-16.7%,7.8%
O=C1NC(=Nc2ccccc2)S/C1=C\C=C\c1ccco1,9.2µM*,8.2µM*,0.2%,2.7%
OC(Cc1cccc(Br)c1)c1ncc(-c2cccc(C(F)(F)F)c2)[nH]1 (stereo unspecified),16.4µM*,?,-1.8%,.
CCc1ccc(Cn2c(CNS(=O)(=O)c3ccc4c(c3)CCCC4)nc3cccnc32)cc1,16.4µM*,?,-2.0%,8.8%
CC(=O)c1cccc(NC(=O)c2cc(-c3ccc(Cl)s3)nc3ccccc23)c1,?,?,223.2%,1.8%
CCC(=O)N1CCc2cc(S(=O)(=O)NCCC(=O)Nc3ccc(OC)c(Cl)c3)ccc21,-77.6%,?,0.8%,4.7%
Nc1nc(NCc2ccco2)nc(N2CCCCCC2)c1[N+](=O)[O-],16.4µM*,20.6µM*,7.1%,11.0%
CCc1sc(C(=O)NNC(=O)CNC(=O)c2ccccc2F)cc1C,-9.2%,-10.4%,-2.8%,0.5%
Cc1ccc(C(=O)NCC(=O)NCC(c2ccco2)N2CCCCC2)cc1C (stereo unspecified),0.8%,?,-2.1%,1.4%
O=C(Nc1cc(Cl)cc(Cl)c1)c1coc(=O)c(Br)c1,11.6µM*,1.64µM*,.,.
COc1ccc(CNC(=O)c2cc(-c3ccc(C)c(C)c3)n[nH]2)cc1,16.4µM*,?,0.0%,0.0%
CC(=O)c1cc2cccc(OC3(C)CCN(Cc4ccc(-c5ccccn5)cc4)C3)c2o1 (stereo unspecified),18.4µM*,?,-4.3%,.
COc1ccccc1Nc1cc(C(=O)NCc2cccnc2)c2ccccc2n1,?,1.1%,.,.
CC1Cc2ccccc2N1C(=S)Nc1cccc(S(=O)(=O)N(C)C)c1 (stereo unspecified),?,16.4µM*,.,-1.2%
O=S(=O)(NCCc1nnc2ccc(SCc3cccc(Cl)c3)nn12)c1ccccc1,18.4µM*,14.6µM*,-0.5%,5.1%
COc1ccc(Cl)cc1NS(=O)(=O)c1cc(-c2cc(C)no2)ccc1C,7.31µM*,6.51µM*,0.1%,0.0%
COc1ccc2oc(=O)cc(CN3CCN(c4ccccc4OC)CC3)c2c1,?,?,-15.2%,9.3%
Cc1ccc(NC(=O)Cc2ccc3c(c2)OCCO3)cc1S(=O)(=O)N1CCCCC1,?,-19.9%,.,-1.9%
Cc1ccc(CC(=O)Nc2ccncc2)cc1,4.61µM*,5.8µM*,-0.5%,-2.4%
CC(C(=O)NC1(C#N)CCCCC1)N(C)CC(=O)Nc1ccc(Cl)c(Cl)c1 (stereo unspecified),18.4µM*,?,-2.3%,3.9%
Cc1cccc(-c2cc(C(=O)Nc3cccnc3)c3ccccc3n2)c1,?,20.6µM*,1.0%,2.2%
COc1cc(C=O)ccc1OCCOCCOc1ccc(Cl)cc1,?,?,-3.5%,-3.4%
S=C(c1ccc(-c2cc(Cl)ccc2Cl)o1)N1CCOCC1,-23.2%,-15.5%,-3.1%,10.0%
COc1cc(OC)cc(-c2noc(-c3csc([C@@H]4O[C@H](CO)[C@H](O)[C@H](O)[C@H]4O)n3)n2)c1,-10.5%,0.5%,-0.9%,.
COCCC(=O)N1CCC(Oc2ccc(C(=O)NCCn3cccn3)cc2)CC1,3.3%,10.9%,0.9%,3.9%[56.1 µM]
COc1ccc2c(Sc3ccc(C)cc3)c(C(=O)NCC(C)c3ccccc3)[nH]c2c1 (stereo unspecified),?,-15.8%,-0.9%,11.4%
O=C(NCCCN1CCCCCC1)c1ccc2c(Cl)c3c(nc2c1)CCCC3,-75.0%,-89.6%,-2.8%,0.0%
C[C@H]1CC2[C@@H]3CCC4=CC(=O)C=C[C@]4(C)[C@@]3(Cl)[C@@H](O)C[C@]2(C)[C@@]1(O)C(=O)CO (stereo partly specified),.,.,.,-3.6%[56.1 µM]

# Source: PubChem
